Measured values reported in PubChem BioAssay AID1347426 (Functional Genomics Laboratory (NCATS/FGL), 2020).
The campaign covered roughly 31,000 sequences. About 1,400 (4.5%) were called active.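 Rule for the calls: active = median seed-adjusted z-score above 1 or below -1; inactive = the rest.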 Only a selection was taken, and actives are over-represented in it overall.

Assay: Novel Modifiers of Survival Motor Neuron (SMN) Protein: Gene Identification via Genome-wide siRNA Screen;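 note: luminescence tracks full-length SMN protein made from the SMN2 reporter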
Settings: HEK293T SMN2-luciferase reporter, siRNA knockdown, 72 h; actives lie on both sides
Method in brief: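 HEK293T cells stably expressing an SMN2 splicing/cDNA-luciferase reporter were reverse-transfected with a druggable-genome siRNA library and read by luminescence at 72 hours; hits defined by MAD score above 1.0 or below -1.0.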

Row | Sequence | median seed-adjusted z-score
1 | GGGUUUUGCUGACAGCUCATT against ZNF48 | -0.116 (inactive)
2 | CCCUCUAACUGCUCGGAUATT against DNASE2 | -1.23 (active)
3 | CUACUAUUCAGAGACAACATT against GPR3 | 0 (inactive)
4 | GGUCUAAAGGUGGAGAUAATT against EIF2C2 | -0.183 (inactive)
5 | CUCCUACAGUGCUAUCAGATT against ENPP2 | -0.305 (inactive)
6 | CAUCAAAGAUUGCACUUCATT against TOMM34 | -0.503 (inactive)
7 | GCAUGUUAUUGAAUUAUCATT against TM9SF2 | 1.09 (active)
8 | AAAGAAUCAUUGUGAAAGATT against PARVA | 0.0852 (inactive)
9 | GCAUCCGAGAUGUGACUAATT against DIS3 | 0.266 (inactive)
10 | GCCCAUCGUGCUUAAAGAATT against RASA3 | 0.0056 (inactive)
11 | CGAGUGGACCUACGAGGAATT against ARID3C | -1.32 (active)
12 | GGUUUUUGCUGGACAAACATT against PPP2R3C | 0.295 (inactive)
13 | UGCUGAGGGUGUUCCCAGATT against GABRR2 | 0 (inactive)
14 | CAAUGAACACUACUAACCATT against IL31RA | 0.36 (inactive)
15 | AGAGGGCACUGGACCUGAATT against UQCRB | 0.348 (inactive)
16 | GCCUCAGAGUUCACGGACATT against ROBO4 | -0.431 (inactive)
17 | GGAAAUUAGCUGCAGCUGATT against PPP1R2 | 0.208 (inactive)
18 | GCACCAUUACUAUAGAGGATT against PTH2R | -0.492 (inactive)
19 | GUGUUAUAACAAUCGAAGATT against CAPSL | -0.168 (inactive)
20 | GAUCUUCGGUGAAUCAGAATT against MRC2 | -1.34 (active)
21 | CUUAAUUCUUGGUCUAUGATT against SP6 | -0.176 (inactive)
22 | GCCUAGACCUCUUCGCUUUTT against PASK | 0 (inactive)

Row | Sequence | median seed-adjusted z-score
23 | CGACAUCAUCAAUAGACGATT against AQR | -1.56 (active)
24 | GGAGAGAGGUCCAGUCUGATT against BIRC7 | -1.44 (active)
25 | UCAUGUAUGUGGGAGCCAATT against SNCG | -0.169 (inactive)
26 | CGACAAUGUUAAGUUCAUATT against SULT6B1 | 0 (inactive)
27 | GGCUGUAUGAGCACCGUUATT against TGIF1 | 0.303 (inactive)
28 | UGCUGACCCUAAUCCCUUATT against ETV2 | 0 (inactive)
29 | GCACCUCUCUGCUAACUGUTT against PGC | 0.884 (inactive)
30 | GCAAGAGAAUUAAACUGCATT against RAB8A | -0.0436 (inactive)
31 | GCAAGCUGCUGAUCGAGUUTT against KAT5 | 0.32 (inactive)
32 | GGAGCCUUGUUGAUCCUUATT against FRAP1 | -1.02 (active)
33 | GGAACCUACCUGACUAAGATT against ARL9 | 0.98 (inactive)
34 | CCAUGUUACCAUACAAUAATT against MXD1 | -0.763 (inactive)
35 | GAUUAUUGAGCAUAAGAUUTT against ZNF277 | -0.0374 (inactive)
36 | GGUAAUGACUCCACAGGGATT against SNRPN | -0.571 (inactive)
37 | CGCUGAAGUUUGUCCCUAATT against SEPX1 | -0.0545 (inactive)
38 | GAUAUAAAGUCAUGAAGAATT against USP30 | -0.646 (inactive)
39 | CAGUGUAUCUGAACCUAUUTT against EFTUD1 | -1.39 (active)
40 | GUGCUCGAAUGAUAACUAUTT against RAB2A | -0.038 (inactive)
41 | GAGACAAAUUUGGGCCUUATT against HSF4 | 0.926 (inactive)
42 | GCGCAGCUCUGGAAUUUGATT against OXCT2 | -0.449 (inactive)
43 | GCAGGACCCAUUACGGCUATT against DPEP1 | -0.886 (inactive)
44 | CCACAAUAUCUCUAACAGATT against GUCY1A2 | -0.186 (inactive)

Row | Sequence | median seed-adjusted z-score
45 | AAAUCUCAAUGGUCGCUAUTT against FCN3 | -0.112 (inactive)
46 | ACAAAAAGGGCAUACAUUATT against S100A7A | 0.212 (inactive)
47 | GCCUCGAGCCUAUUCGUUATT against PCDHB4 | 0.00998 (inactive)
48 | GCAACCCACCAAUAACUAATT against ADAM29 | 0.904 (inactive)
49 | GCACCAAACUUAGCUACGATT against DIS3L2 | -0.265 (inactive)
50 | GAAGAAACUUGUGAACGAATT against MX1 | -1.49 (active)
51 | GGUAAUAAAUGGGUUGGAATT against PTGR2 | 0.14 (inactive)
52 | CCAAAAGAAUAUCCGCUAATT against NLK | 0.256 (inactive)
53 | GGAUCAUGCUAAAAGGAGATT against SNRPE | -2.77 (active)
54 | CAUGGAAAAUGAUGACGAATT against PPP4R2 | 0.211 (inactive)
55 | CACUUGAUGUUAUUCGUGUTT against MOAP1 | 0.0405 (inactive)
56 | CCAUCAACACUGAAUUGCATT against SEC22B | -0.106 (inactive)
57 | CAAAGGACCCAAUAGAAUUTT against GUCY2F | 0.188 (inactive)
58 | CCAAAGAACUUAAGGAUUUTT against NEURL2 | 1.39 (active)
59 | CCCUAGAGUAUUACACGGATT against DGKD | 0.35 (inactive)
60 | CGGAGUUUGUUGAUAUCGATT against LGI2 | 0 (inactive)
61 | GAGUUUUUAUGGACUCUCATT against GRIK4 | 0.249 (inactive)
62 | CAUUCGUCGUAACUUUACATT against MIPEP | -0.169 (inactive)
63 | GUAUCGCUGUUUCUACGGUTT against LILRA1 | -0.231 (inactive)
64 | AAAUGGAUGAGUUGCAAUUTT against PITX1 | 0 (inactive)
65 | AGAGCAAAACAGUCCGAUATT against PCDH8 | -1.03 (active)
66 | GCAACUUCUUAAGACUAAATT against DBR1 | 0.438 (inactive)

Row | Sequence | median seed-adjusted z-score
67 | ACAUGUUCCUCACCUUAAATT against SLC6A1 | -0.122 (inactive)
68 | GGAGGAAUCUCGAAUGCGATT against CNOT1 | 1.2 (active)
69 | CGUCAGAUCUGAACAAGAATT against CHST4 | 0.349 (inactive)
70 | GGAAUUUCAUGUUCGGAAUTT against PAFAH2 | 0.0216 (inactive)
71 | GCACCAAGCAUUAUGAAAATT against SDCBP | 0.0325 (inactive)
72 | GCAACAUAUGGGAAUUAGATT against MEIS1 | 0 (inactive)
73 | GCACGAAUGAGGACGAUGATT against SPRY4 | -1.23 (active)
74 | GCAGCUUCACCUAUCCGAUTT against KLF4 | 0.883 (inactive)
75 | CCUACGUUUUUAUUAUCUUTT against SLC2A14 | -1.09 (active)
76 | GGAUUGAAGAUACUACAAATT against THOC1 | -3.04 (active)
77 | CCAUGUUCAUCAAAACUCUTT against ARHGAP1 | -1.14 (active)
78 | GAAAUACCCUCACAUGUUATT against LSM2 | -1.48 (active)
79 | GGGAAUUACCAGUUACGGATT against TMPRSS12 | 0.0961 (inactive)
80 | CAGUGAAGCUAUCAAGUUATT against PSMA8 | 0.407 (inactive)
81 | AAACAAAACUUGCACUUUATT against RASD1 | 0.674 (inactive)
82 | GAAACAUCCGUGAAAGAGATT against RABL4 | -0.154 (inactive)
83 | CCGUAAAGCUGCAUUAGAATT against CUGBP1 | 0.086 (inactive)
84 | CUACAGCCUAUAUAUGAAATT against FCRL1 | -0.873 (inactive)
85 | GAGAAACUAGAAUACAGAATT against ADPRH | -0.406 (inactive)
86 | GGAUGAUCGAGACCAGUUUTT against XPO4 | 0.616 (inactive)
87 | GGGUGUAAAAUGCACGUUUTT against CLDN16 | -0.868 (inactive)
88 | GCACAGACCUGGUGUGGAATT against NECAB2 | -0.286 (inactive)

Row | Sequence | median seed-adjusted z-score
89 | GGAAAGCUCUUCGUCUGGATT against IFIT5 | 0 (inactive)
90 | GAAGAUUGCUCAGCGAUUATT against PRPF3 | -0.289 (inactive)
91 | CAGAAGUUCUCAGACCUAATT against ZNF721 | 0.404 (inactive)
92 | GCCUGAUACAAAAUCAACATT against TRPC5 | -1.14 (active)
93 | ACUACCUUCUCAUCAAGGATT against CCL19 | 0.0364 (inactive)
94 | GAAUGAUAUUGUCCAUCGATT against CDKL5 | -0.256 (inactive)
95 | CAGAUUGUCUGAUUCGAUUTT against TRIP11 | 0.333 (inactive)
96 | GGAGCUGAAUGAGCUGACATT against OSBPL7 | 0 (inactive)
97 | GUAUUCCAGCGAAUCCGAUTT against PAK7 | -0.202 (inactive)
98 | GGAAAUAGGUCUAGUACUATT against PRPF4B | -2.29 (active)
99 | GCUCGGAUAUGCUCCAGGATT against TMPRSS5 | 1.25 (active)
100 | AGGCCUUUCUUACCCAGAATT against MAP2K1 | 0.942 (inactive)
101 | GGUUCUGCUUUAUUACCUUTT against HNRNPD | 0.504 (inactive)
102 | GGCACGUUUUACGACAGAATT against CHEK2 | 0.585 (inactive)
103 | GCAACACCAUCGUCUGUGATT against P2RY13 | -0.0427 (inactive)
104 | AGGUGAAACUUCGAAGACATT against TRPM3 | -0.633 (inactive)
105 | CAUUUAUGACAAUCGGAUATT against OGT | 0.411 (inactive)
106 | CGGUUGAAGUGUAGGGAGATT against TCEA1 | 0 (inactive)
107 | GUGCGAAGGUUUUUAAUCATT against ZNF816A | 0.39 (inactive)
108 | GAACUGCACCAAAGAAACATT against AKTIP | -0.194 (inactive)
109 | GAAACAUCUGGUGCUAUUATT against KREMEN2 | -0.0883 (inactive)
